This note sets out measurements from PubChem BioAssay (NCI).

Holding throughout (test): NCI-60 one-dose screen, 48 h (100 = growth as untreated, 0 = no growth, -100 = all killed)
Common to all, as to settings: 10 µM unless noted

The test system of assay [1] is T-47D breast.
Assay [2] has as its system BT-549 breast.
Assay [3] deals with MDA-MB-435 melanoma.
Assay [4] has as its system SW-620 colon.
Assay [5] concerns MCF7 breast.
For assay [6], the system named is HCT-116 colon.
Assay [7] relates to HCC-2998 colon.
For assay [8], the system named is KM12 colon.

Structures are written as SMILES. The panel holds about 83,000 compounds, 20% with a hit somewhere; the sample as a whole holds those more often.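 Step 1: grow cells in 96-well plates. Step 2: add test compound at a single concentration. Step 3: incubate 48 h. Step 4: record percent growth.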 A number with no mark means an inactive call. The source made the active and inactive calls. The calls were made as follows: active = growth percent below 10; inactive = the rest.

Take `C/C(=N\NC(=S)Nc1ccccc1)c1ccccn1`: the growth in assay [1] is 28.7%; in assay [2], 40.2%; in assay [3], 59.6%; in assay [4], 35%; in assay [5], 18.7%; in assay [6], 6.94% (active). For the same compound, the growth was 48.1% in assay [7] and 29.7% in assay [8].

Turning to `CCc1ccc(Nc2cc(C)c3ccc(O)cc3n2)cc1`, the growth in assay [1] was 55.3%; in assay [2] it was 88.3%; in assay [3], 28.5%; in assay [4], 78.5%; in assay [5] it was 63.9%; in assay [6], 56.8%. In addition, the growth in assay [7] was -59.8% (active); in assay [8], 53.9%.

As for `CCSc1ccc([C@@H]2[C@@H](O)C(=O)N2c2cc(OC)c(OC)c(OC)c2)cc1`, the growth was 76.6% in assay [1]; 9.68% (active) in assay [2]; -32.4% (active) in assay [3]; 22.3% in assay [4]; 20.1% in assay [5]; 2.13% (active) in assay [6]. In addition, the growth was 29.6% in assay [7] and 11.3% in assay [8].

Regarding `CSC1=NC(=Nc2c(C)cccc2C)C2(CCC(C(C)(C)C)CC2)N1c1ccc(Cl)cc1` (centres undefined), the growth was 89.9% in assay [1]; 81.4% in assay [2]; 36.5% in assay [3]; 28.6% in assay [4]; 43% in assay [5]; 22.4% in assay [6]. Also, the growth in assay [7] was 44.3%; in assay [8], 39.9%.

Consider `CCOC(=O)C1=C(C)NC(SCc2nnc(-c3ccc(Cl)cc3)o2)=NC1c1ccc(Cl)cc1` (centres undefined), for which the growth is 49.9% in assay [1]; 75.3% in assay [2]; 69.6% in assay [3]; 85.9% in assay [4]; 49% in assay [5]; 46.2% in assay [6]. Also, the growth is 79.9% in assay [7] and 69.8% in assay [8].

Turning to `COc1ccc2[nH]cc(/C=C3\C(=O)Nc4ccccc43)c2c1`, the growth in assay [1] is 36.6%; in assay [2], 48.5%; in assay [3], -41.6% (active); in assay [4] it was 11.4%; in assay [5], 16.3%; in assay [6], 17.9%. The values for the growth in assay [7] and in assay [8] were 36% and 13.7%, respectively.

In the case of `COC1=CC(c2ccc[nH]2)=N/C1=C\c1[nH]c(C)c(C(=O)CCCCCCCCC(=O)O[C@H]2CC[C@H]3C4CCc5cc(O)ccc5C4CC[C@]23C)c1C` (some centres undefined), the growth in assay [1] is 29.8%; in assay [2], 38.3%; in assay [3], 14.3%; in assay [4] it was 6.58% (active); in assay [5] it was 24.1%; in assay [6] it was 7.77% (active). In addition, the growth in assay [7] was 26.2%; in assay [8], 17.5%.

Consider `COc1cc(C)c2c(=O)c3c(oc2c1)C(=O)c1c(O)c(OC)cc(O)c1C3=O`, for which the growth in assay [1] was 0.298% (active); in assay [2], 11.7%; in assay [3], 16.3%; in assay [4], 16.9%; in assay [5], 7.86% (active); in assay [6], 7.58% (active). The growth in assay [7] was 1.73% (active); in assay [8] it was 14.6%.

As for `O=C1/C(=C\c2cccn2Cc2ccc(Cl)cc2)c2ccccc2N1c1c(Cl)cccc1Cl`, the growth is 25.1% in assay [1]; 94.5% in assay [2]; 106% in assay [3]; 91.5% in assay [4]; 12.8% in assay [5]; 77% in assay [6]. For the same compound, the growth is 79.8% in assay [7] and 54.3% in assay [8].

Regarding `CC(C)c1ccc(Cn2ccc3c4c(N)nc(NC5CC5)nc4ccc32)cc1`, the growth in assay [1] is -54.8% (active); in assay [2], -71.2% (active); in assay [3], -97% (active); in assay [4], -82.6% (active); in assay [5], -82% (active); in assay [6], -82.8% (active). Moreover, the growth is -78.6% (active) in assay [7] and -79.2% (active) in assay [8].

As for `CC1C2CCC(C2)C1COCCOCCO` (centres undefined), the growth is 98.7% in assay [1]; 104% in assay [2]; 110% in assay [3]; 101% in assay [4]; 105% in assay [5]; 108% in assay [6]. The results for the growth in assay [7] and in assay [8] were 105% and 110%, respectively.

As for `c1ccc2c(Cc3csc4ccccc34)csc2c1`, the growth is 78.9% in assay [1]; 92.2% in assay [2]; -9.16% (active) in assay [3]; 62.6% in assay [4]; 68.4% in assay [5]; 78% in assay [6]. The growth is 85.3% in assay [7] and 75.8% in assay [8].

Turning to `COc1ccc(C2=CC(c3ccc(OC)cc3Br)N3C=CSC3=N2)cc1` (centres undefined), the growth in assay [1] is 54.6%; in assay [2], 30.7%; in assay [3], 4.2% (active); in assay [4], 27.3%; in assay [5], 10.5%; in assay [6], -100% (active). For the same compound, the growth was 59.7% in assay [7] and 24.1% in assay [8].

As for `COCCOCCOCc1n(Cc2ccc3ccccc3n2)c2ccccc2[n+]1Cc1ccc2ccccc2c1`, the growth was 4.77% (active) in assay [1]; -9.56% (active) in assay [2]; -21.9% (active) in assay [3]; 12.4% in assay [4]; 4.87% (active) in assay [5]; 7.79% (active) in assay [6]. The growth in assay [7] was 12.8%; in assay [8], -41.5% (active).

As to `COc1c(B(O)O)cccc1-c1nc2ccc3[nH]ncc3c2c2c1CCCC2`, the growth was 39.2% in assay [1]; 7.15% (active) in assay [2]; 38.4% in assay [3]; 8.47% (active) in assay [4]; 2.24% (active) in assay [5]; 6% (active) in assay [6]. The figures for the growth in assay [7] and in assay [8] were 53.3% and 1.71% (active), respectively.

Take `Cc1cc(-c2nnc(/C=C/c3ccc4c(c3)OCO4)o2)n[nH]1`: the growth in assay [1] is 60.9%; in assay [2] it was 35.1%; in assay [3], -25.4% (active); in assay [4], 25.5%; in assay [5] it was 31.7%; in assay [6] it was 48.1%. Besides, the growth is 75.8% in assay [7] and 36.1% in assay [8].

For `Cc1cccc(C(=O)O)n1`, the growth is 106% in assay [1]; 109% in assay [2]; 95.8% in assay [3]; 103% in assay [4]; 104% in assay [5]; 99.2% in assay [6]. In addition, the growth in assay [7] was 98.7%; in assay [8], 110%.

Regarding `CCCc1cc2c(cc1CN(Cc1cc3c(cc1CCC)OCO3)C(=N)OCC)OCO2`, the growth in assay [1] was 84.7%; in assay [2], 80.4%; in assay [3], 103%; in assay [4] it was 81%; in assay [5] it was 86.5%; in assay [6] it was 41.2%. Besides, the growth in assay [7] was 90.5%; in assay [8] it was 92.8%.

As to `COc1cccc2nc(Nc3cccc(NC(=O)c4cc(N5CCOCC5)cc(C(F)(F)F)c4)c3)ccc12`, the growth was 42.4% in assay [1]; 78.6% in assay [2]; 55.3% in assay [3]; 95.8% in assay [4]; 45.2% in assay [5]; 41.9% in assay [6]. Besides, the growth is 76.9% in assay [7] and 52.3% in assay [8].

Consider `CCC(C)C1NC(=O)c2nc(oc2-c2ccccc2)-c2csc(n2)-c2csc(n2)-c2nc(oc2C)-c2coc(n2)CNC(=O)C(C(C)CC)NC1=O` (centres undefined), for which the growth in assay [1] is -62.5% (active); in assay [2], -78.4% (active); in assay [3], -87.5% (active); in assay [4], -82.6% (active); in assay [5], -68.6% (active); in assay [6], -59% (active). Besides, the growth was -80.1% (active) in assay [7] and -73.9% (active) in assay [8].

In the case of `COc1cc(C2CC(c3ccc(Nc4ccnc5cc(Cl)ccc45)cc3)=NN2c2ccccc2)cc(OC)c1OC` (centres undefined), the growth in assay [1] is 67.7%; in assay [2] it was 82.3%; in assay [3], 6.36% (active); in assay [4], 50.2%; in assay [5], 48%; in assay [6] it was 54.9%. Further, the growth in assay [7] is 67.7%; in assay [8], 47.9%.

In the case of `O=C(/C=C/c1cc([N+](=O)[O-])ccc1Cl)c1ccccc1`, the growth in assay [1] was 72.3%; in assay [2], 86.3%; in assay [3] it was 86%; in assay [4], 6.41% (active); in assay [5] it was 20.6%; in assay [6], -100% (active). Moreover, the results for the growth in assay [7] and in assay [8] were 103% and 5.35% (active), respectively.

As to `CCOC(=O)c1sc2nc(-c3cc4ccccc4o3)cc(-c3ccc(Cl)cc3)c2c1N`, the growth was 103% in assay [1]; 148% in assay [2]; 222% in assay [3]; 96.8% in assay [4]; 110% in assay [5]; 105% in assay [6]. Moreover, the growth in assay [7] is 109%; in assay [8], 99.7%.

As for `COc1ccc2cc(-c3nc(C)c(C(C)=O)c(-c4ccc(C)cc4)n3)ccc2c1`, the growth in assay [1] was 72.1%; in assay [2], 82.3%; in assay [3], 89.1%; in assay [4] it was 91.3%; in assay [5] it was 88.3%; in assay [6], 86.3%. The values for the growth in assay [7] and in assay [8] were 109% and 91.7%, respectively.

`c1ccc(C(CC2=NCCCN2)c2ccccc2)cc1`: the growth in assay [1] is 101%; in assay [2] it was 95.1%; in assay [3], 94%; in assay [4], 100%; in assay [5] it was 94.1%; in assay [6], 97.3%. Moreover, the results for the growth in assay [7] and in assay [8] were 102% and 99.7%, respectively.

For `O=C1/C(=C\c2cccn2C(=O)c2ccccc2)c2ccccc2N1c1c(Cl)cccc1Cl`, the growth in assay [1] is 65.6%; in assay [2], 102%; in assay [3], 33.8%; in assay [4] it was 30%; in assay [5] it was 29.8%; in assay [6], 30.5%. Also, the figures for the growth in assay [7] and in assay [8] were 83.8% and 65.4%, respectively.

Consider `Cc1ccc(N2C3c4ccccc4N(S(=O)(=O)c4ccc(C)cc4)C2c2ccccc2N3S(=O)(=O)c2ccc(C)cc2)cc1`, for which the growth in assay [1] is 93.2%; in assay [2], 115%; in assay [3] it was 99.9%; in assay [4], 96.6%; in assay [5], 88.5%; in assay [6], 121%. Further, the growth in assay [7] was 115%; in assay [8], 95.4%.

For `O=C(Nc1ccccc1Cl)Oc1ccc2ccccc2c1`, the growth in assay [1] is 88.5%; in assay [2] it was 133%; in assay [3], 105%; in assay [4], 103%; in assay [5], 84.4%; in assay [6] it was 95.3%. The growth is 95.1% in assay [7] and 95.9% in assay [8].
